# Laboratory results: PubChem BioAssay AID493168 (National Center for Advancing Translational Sciences (NCATS), 2011)
# Inconclusive results are not listed. Unmarked numbers belong to inactive results. Active and inactive are the calls of the source. The call rests on the fitted dose curve; in most records, active means well fitted inhibition curve with a large enough effect; inconclusive means small, poorly fitted or top-dose-only effect, or effect the other way; inactive means flat fitted curve, though single readings scatter.
# Molecular target: Ubiquitin carboxyl-terminal hydrolase 2 (Homo sapiens) (UniProt O75604)
# Sequence (O75604 whole entry, looked up): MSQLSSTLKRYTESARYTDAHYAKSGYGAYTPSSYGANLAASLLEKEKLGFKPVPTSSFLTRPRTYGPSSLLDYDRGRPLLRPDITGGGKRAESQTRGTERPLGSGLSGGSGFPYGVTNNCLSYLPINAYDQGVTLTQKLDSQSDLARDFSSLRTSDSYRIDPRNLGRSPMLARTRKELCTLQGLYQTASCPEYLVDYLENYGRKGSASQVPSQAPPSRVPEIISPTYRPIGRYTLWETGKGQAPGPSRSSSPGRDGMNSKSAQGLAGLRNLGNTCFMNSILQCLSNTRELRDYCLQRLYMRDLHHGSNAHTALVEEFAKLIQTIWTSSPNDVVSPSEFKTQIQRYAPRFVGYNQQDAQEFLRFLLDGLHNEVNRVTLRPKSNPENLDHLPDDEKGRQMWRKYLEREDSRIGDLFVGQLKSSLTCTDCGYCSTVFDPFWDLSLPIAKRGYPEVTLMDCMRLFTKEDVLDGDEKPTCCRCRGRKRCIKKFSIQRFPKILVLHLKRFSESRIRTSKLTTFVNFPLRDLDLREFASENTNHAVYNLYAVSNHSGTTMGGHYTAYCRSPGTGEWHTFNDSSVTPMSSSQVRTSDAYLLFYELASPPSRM
# Assay: Confirmation Assay for Inhibitors of Ubiquitin-specific Protease USP2a Using CHOP2 as the Reporter; further: nearly all actives have a fitted effect of over 55% in size;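 on activity change, negative = inhibition: plate controls were DMSO wells for no effect and full inhibition by NEM control for full effect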
# Conditions: USP2 core, Ub-CHOP2 coupled reporter fluorescence; series mostly up to 38.3 µM; activity change, negative = inhibition: at the top concentration
# Method in brief: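 USP2 core (10 nM final) was preincubated with compound for 30 min at RT in Tris-HCl pH 8.0, CaCl2, beta-mercaptoethanol, CHAPS. Ub-CHOP2 and reporter substrate (25 nM final each) were added, and fluorescence (Ex 485/Em 531 nm) was read after 60 min.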
# Potency means the concentration at half of the fitted maximal effect.
Structure (SMILES),"activity change, negative = inhibition",Potency
CNC(=O)NC(=O)CSc1ccc(NC(C)=O)cc1,-4.02%,–
O=C(Nc1cccc(S(=O)(=O)N2CCCC2)c1)c1cncc(Br)c1,-0.951%,–
O=C(Nc1ccc2nc(-c3ccco3)c(-c3ccco3)nc2c1)N1CCN(c2ccccn2)CC1,–,16.5 µM (active)
COc1ccc(C(=O)OCC(=O)c2c[nH]c3ccccc23)c(OC)c1,-0.191%,–
Cc1ccc(C(=O)N/C(=C/c2ccco2)C(=O)Nc2cccc(C(=O)O)c2)cc1,-4.3%,–
O=C(CC(C(=O)O)C1CCCO1)NCCc1ccc2c(c1)OCO2 (stereo not drawn),4.46%,–
O=C1COc2ccc(C(=O)COC(=O)/C=C/c3ccc(Br)o3)cc2N1,–,9.27 µM (active)
Cc1noc(/C=C/c2ccco2)c1S(=O)(=O)N1CCC(C(=O)N(C)Cc2ccccc2)CC1,–,14.7 µM (active)
N#C/C(=C\c1ccc(O)c(O)c1)C(=O)Nc1cccc2ncccc12,–,18.5 µM (active)
Cc1ccc(C(=O)c2coc3c2C(=O)C(=O)c2ccccc2-3)cc1,-1.36%,–
C=CC[C@H](CC(=O)OC(C)(C)C)C(=O)OC[C@@H]1CCCN1C(=O)[C@H](CC=C)CC(=O)N[C@H](CO)Cc1ccccc1,4%,–
O=C(c1ccc([N+](=O)[O-])cc1)N(Cc1ccc(Cl)cc1)N1C(=O)CCCC1=O,-1.63%,–
CC(NC(=O)COc1ccccc1-c1ccccc1)c1ccccc1 (stereo not drawn),2.1%,–
CCC(C)(C(=O)NC1CCCCC1)N(C(=O)C1CCC(=O)N1)c1ccccc1 (stereo not drawn),-1.54%,–
O=C(CSc1nnnn1-c1ccc(F)cc1)c1ccc(O)c(O)c1,-2.57%,–
O=C(Nc1ccc2c(c1)OCO2)NC1(C(F)(F)F)Oc2ccccc2O1,0.65%,–
O=C(NN1C(=O)/C(=C/C=C/c2ccco2)SC1=S)c1ccncc1,–,13.1 µM (active)
COC(=O)CCC/C=C1/SCC(NC(=O)c2ccccc2)C1=O (stereo not drawn),-11%,–
C=CCn1c(Br)nc2c1c(=O)n(C)c(=O)n2C,-3.17%,–
Cn1c(C(=O)NCCN2CCOCC2)cc2c(=O)n(C)c3ccccc3c21,-0.508%,–
O=S(=O)(Nc1cccc(-c2cn3c(n2)SCC3)c1)c1ccc(F)cc1F,-19.9%,–
CCOc1ccccc1N(CC(=O)NC(C)(C)C)C(=O)c1ccc(CN2CCOCC2)o1,-4.17%,–
Cc1ccc(C)c(OCC(=O)Nc2cc(NC(=O)COc3cc(C)ccc3C)cc(C(=O)O)c2)c1,-15.4%,–
